This is part of a sample that, as a whole, favours compounds with a hit. Of some 83,000 tested, about 20% had one in any assay.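 In brief: 96-well plates, 48 h treatment, single concentration, percent growth endpoint.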 The source made the active and inactive calls. The calls were made as follows: active = growth percent below 10; inactive = the rest.
Columns and labels:
Experiment in all cases: NCI-60 one-dose screen, 48 h (100 = growth as untreated, 0 = no growth, -100 = all killed)
Settings in all cases: 10 µM unless noted
SR leukemia = test system: SR leukemia
RPMI-8226 leukemia = test system: RPMI-8226 leukemia
OVCAR-8 ovarian = test system: OVCAR-8 ovarian
OVCAR-4 ovarian = test system: OVCAR-4 ovarian
SK-OV-3 ovarian = test system: SK-OV-3 ovarian
IGROV1 ovarian = test system: IGROV1 ovarian
OVCAR-3 ovarian = test system: OVCAR-3 ovarian
HS 578T breast = test system: HS 578T breast
NCI/ADR-RES ovarian = test system: NCI/ADR-RES ovarian
T-47D breast = test system: T-47D breast
BT-549 breast = test system: BT-549 breast
SW-620 colon = test system: SW-620 colon
MCF7 breast = test system: MCF7 breast
HCT-116 colon = test system: HCT-116 colon
HCC-2998 colon = test system: HCC-2998 colon
KM12 colon = test system: KM12 colon
OVCAR-5 ovarian = test system: OVCAR-5 ovarian
MDA-MB-435 melanoma = test system: MDA-MB-435 melanoma

Row | SMILES | growth (SR leukemia) | growth (RPMI-8226 leukemia) | growth (OVCAR-8 ovarian) | growth (OVCAR-4 ovarian) | growth (SK-OV-3 ovarian) | growth (IGROV1 ovarian) | growth (OVCAR-3 ovarian) | growth (HS 578T breast) | growth (NCI/ADR-RES ovarian) | growth (T-47D breast) | growth (BT-549 breast) | growth (SW-620 colon) | growth (MCF7 breast) | growth (HCT-116 colon) | growth (HCC-2998 colon) | growth (KM12 colon) | growth (OVCAR-5 ovarian) | growth (MDA-MB-435 melanoma)
1 | Fc1ccccc1-c1nc(-c2nc3cc(Cl)c(Cl)cc3[nH]2)c2ccccn12 | 20.7% (inactive) | 74.7% (inactive) | 68.4% (inactive) | 1.61% (active) | 83.7% (inactive) | 21.9% (inactive) | 70.5% (inactive) | 44% (inactive) | 76% (inactive) | 31.5% (inactive) | 88.9% (inactive) | 80.2% (inactive) | 40.5% (inactive) | 37.7% (inactive) | 96.2% (inactive) | 80.5% (inactive) | – | –
2 | O=C(O)C1CCCCN1c1nc(Cl)nc(Cl)n1 (stereo not drawn) | 118% (inactive) | 109% (inactive) | 99.3% (inactive) | – | 99.9% (inactive) | 106% (inactive) | 108% (inactive) | 103% (inactive) | 101% (inactive) | 99% (inactive) | 103% (inactive) | 101% (inactive) | 100% (inactive) | 111% (inactive) | 101% (inactive) | 111% (inactive) | 105% (inactive) | –
3 | O=C(NS(=O)(=O)c1ccc2ccccc2c1)n1cc(-c2ccncc2)c(-c2ccc(Cl)c(O)c2)n1 | 61.8% (inactive) | 60.2% (inactive) | 72.5% (inactive) | – | 81.8% (inactive) | 60.2% (inactive) | 133% (inactive) | 72.4% (inactive) | 87.6% (inactive) | 78.6% (inactive) | 100% (inactive) | 95.2% (inactive) | 114% (inactive) | 39.2% (inactive) | – | 103% (inactive) | 89.8% (inactive) | –
4 | N=c1ccc2nc3ccc(N)cc3sc-2c1 | 38.2% (inactive) | 30% (inactive) | 13.5% (inactive) | – | 58.4% (inactive) | 40.6% (inactive) | 0.418% (active) | 51.9% (inactive) | 9.73% (active) | 5.98% (active) | – | 31.7% (inactive) | 14.6% (inactive) | 1.01% (active) | 53.2% (inactive) | 18.1% (inactive) | 48.1% (inactive) | -56.6% (active)
5 | O=C(/C=C/c1cc(-c2ccc3c(c2)OCO3)n[nH]1)c1ccc2c(c1)OCO2 | 44.5% (inactive) | 56.6% (inactive) | 86.9% (inactive) | 71.3% (inactive) | 109% (inactive) | 91.6% (inactive) | 90.7% (inactive) | 95.2% (inactive) | 102% (inactive) | 72.7% (inactive) | 88% (inactive) | 93.8% (inactive) | 84.8% (inactive) | 92.7% (inactive) | 106% (inactive) | 94.6% (inactive) | – | 99.7% (inactive)
6 | NC(=N\N=C/c1ccc(O)cc1)/C(N)=N\N=C/c1ccc(O)cc1 | 33.7% (inactive) | 65.3% (inactive) | 73.9% (inactive) | 74.4% (inactive) | 82.6% (inactive) | 79.4% (inactive) | 92% (inactive) | 99% (inactive) | 58.5% (inactive) | 49.6% (inactive) | 52.5% (inactive) | 40.8% (inactive) | 66.4% (inactive) | 62.2% (inactive) | 51% (inactive) | 23.6% (inactive) | – | 44.7% (inactive)
7 | COC1=C(OC)C(=O)C(CCCCCCCCCC[P+](c2ccccc2)(c2ccccc2)c2ccccc2)=C(C)C1=O | -27% (active) | -62.5% (active) | – | 2.19% (active) | -40% (active) | -31.6% (active) | -34.2% (active) | -58.9% (active) | 60.7% (inactive) | -59% (active) | -78.9% (active) | -13.2% (active) | -49.9% (active) | 6.18% (active) | -18.3% (active) | -37.5% (active) | 3.19% (active) | -82.6% (active)
8 | CC(C)(C)NCCC(O)c1cc2c(Cl)cc(Cl)cc2c2cc(C(F)(F)F)ccc12 (stereo not drawn) | -77.5% (active) | -40% (active) | -81.1% (active) | – | 15.6% (inactive) | -63.2% (active) | -88.7% (active) | -56.9% (active) | -80% (active) | -78.3% (active) | 69.6% (inactive) | -73.3% (active) | -81.3% (active) | -80.3% (active) | -83% (active) | -90.9% (active) | -83.2% (active) | -74.4% (active)
9 | C/C=C(\C)C(C(=O)NC1CCCCC1)N(C(=O)C1CCc2cc(F)ccc2O1)c1ccc(Cl)cc1 (stereo not drawn) | 111% (inactive) | 100% (inactive) | 98.3% (inactive) | – | 98.4% (inactive) | 103% (inactive) | 111% (inactive) | 94.7% (inactive) | 97.2% (inactive) | 95.2% (inactive) | 98.3% (inactive) | 103% (inactive) | 99.1% (inactive) | 103% (inactive) | 94.9% (inactive) | 111% (inactive) | 103% (inactive) | –
10 | Cc1cc(C2(c3cc(C)c(O)cc3C)OS(=O)(=O)c3ccccc32)c(C)cc1O | 95.3% (inactive) | 92.4% (inactive) | 103% (inactive) | – | 101% (inactive) | 107% (inactive) | 107% (inactive) | 96.3% (inactive) | 110% (inactive) | 102% (inactive) | – | 106% (inactive) | 78.5% (inactive) | 103% (inactive) | 101% (inactive) | 106% (inactive) | 111% (inactive) | 116% (inactive)
11 | CCN(CC)CCC(CNc1ccnc2cc(Cl)ccc12)c1ccccc1 (stereo not drawn) | 20.5% (inactive) | 59.3% (inactive) | 61.2% (inactive) | – | – | 80.2% (inactive) | 79.9% (inactive) | 46.8% (inactive) | 83.2% (inactive) | 71% (inactive) | – | 62.3% (inactive) | 26.3% (inactive) | 28.3% (inactive) | 68.2% (inactive) | 84.1% (inactive) | 87.9% (inactive) | -2.6% (active)
12 | COc1ccc(-c2cnnn2-c2nonc2-n2cccc2)cc1OC | -4.66% (active) | 52.2% (inactive) | 66.5% (inactive) | 90.6% (inactive) | 61.8% (inactive) | 62.4% (inactive) | 30.2% (inactive) | 82.5% (inactive) | 18.3% (inactive) | 45.3% (inactive) | 60.1% (inactive) | 27% (inactive) | 30.4% (inactive) | 35.6% (inactive) | 62% (inactive) | 31.7% (inactive) | – | -36.9% (active)
13 | O=C(NS(=O)(=O)c1ccccc1)n1cc(-c2ccncc2)c(-c2ccc(Cl)c(O)c2)n1 | 97.2% (inactive) | 97.4% (inactive) | 105% (inactive) | – | 102% (inactive) | 96.8% (inactive) | 117% (inactive) | 106% (inactive) | 102% (inactive) | 107% (inactive) | 104% (inactive) | 136% (inactive) | 109% (inactive) | 89.1% (inactive) | 127% (inactive) | 99.6% (inactive) | 116% (inactive) | 67.9% (inactive)
14 | CN(C)CCCN(c1nc(C(Cl)(Cl)Cl)ns1)c1nc(C(Cl)(Cl)Cl)ns1 | 17.1% (inactive) | 9.37% (active) | 55.3% (inactive) | – | – | 36.6% (inactive) | 31.7% (inactive) | 46% (inactive) | 48.8% (inactive) | 67.7% (inactive) | 74% (inactive) | 35.1% (inactive) | -34.3% (active) | 21.2% (inactive) | -12.9% (active) | 18.4% (inactive) | 66.5% (inactive) | 39.5% (inactive)
15 | Cc1cc(C(C)(C)C)ccc1S | 93.4% (inactive) | 104% (inactive) | 111% (inactive) | 99.2% (inactive) | 105% (inactive) | 109% (inactive) | 111% (inactive) | 101% (inactive) | 112% (inactive) | 91.6% (inactive) | 105% (inactive) | 98.4% (inactive) | 86.4% (inactive) | 103% (inactive) | 112% (inactive) | 112% (inactive) | – | 111% (inactive)
16 | COc1ccc2c(c1)OC1=C(C(=O)OC1)C2c1cc(OC)c2c(c1)OCO2 (stereo not drawn) | -7% (active) | 28.3% (inactive) | 20.2% (inactive) | 39.8% (inactive) | 8.55% (active) | 21.1% (inactive) | -51.3% (active) | 14.9% (inactive) | 13.6% (inactive) | 52.1% (inactive) | 26% (inactive) | 18.7% (inactive) | 15% (inactive) | 10% (inactive) | 14.9% (inactive) | 1.61% (active) | – | -22.5% (active)
17 | COc1cccc(CC(C)=C(c2ccc(OCCN(C)C)cc2)c2ccc(OCCN(C)C)cc2)c1 | -17% (active) | -31.1% (active) | -2.71% (active) | – | 70.2% (inactive) | 8.66% (active) | -17.8% (active) | 42.4% (inactive) | 19% (inactive) | -72.7% (active) | 72.2% (inactive) | -61.6% (active) | -55.7% (active) | -74.3% (active) | -15.3% (active) | -1.23% (active) | 21.2% (inactive) | –
